# From PubChem BioAssay AID720650 (Broad Institute, 2013)
# Activity calls are given as the source filed them. How the calls were made is not given here.
# Assay: C difficile toxins, biochemical counterscreen, UDPG substrate absence, confirmatory dose response (AID 720650)
# Details: series mostly up to 19.5 µM; activity change, negative = inhibition: at the top concentration
SMILES,"activity change, negative = inhibition",AC50
Cc1ccc(NC(=O)OC(C)N2CCCCC2)cc1NC(=O)OC(C)N1CCCCC1 (stereo not given),9.91% (inactive),
COc1ccc(C(=O)Nc2ccccc2C(=O)O)cc1Cl,,> 39 µM (inactive)
O=c1[nH]c(/C=C\c2ccc(O)c(Cl)c2)nc(O)c1[N+](=O)[O-],,20 µM (active)
COc1ccc(-c2ccc3c(c2)[C@H]2[C@H](CCN2C(=O)CN2CCOCC2)[C@@H](CO)N3)cc1,,11 µM (active)
CCOC(=O)C1=C(C)Nc2nnnn2C1c1ccc(OC)c(Br)c1 (stereo not given),,> 39 µM (inactive)
CC(C)NC(=O)N1CC[C@@H]2[C@H]1c1cc(-c3ccc(F)cc3)ccc1N(C)[C@H]2CO,,6.96 µM (active)
O=C(C[C@H]1C[C@H]2c3cc(NC(=O)c4ccc5c(c4)OCO5)ccc3O[C@H]2[C@H](CO)O1)NCc1cccc(F)c1,-11.6% (inactive),
Cc1cnc(C(=O)OCC(=O)Nc2ccc(OCc3ccccc3)cc2)cn1,11.9% (inactive),
COc1ccc(/C=N/N=C2/NC(=O)C(CC(=O)NC(N)=O)S2)cc1 (stereo not given),-11.2% (inactive),
C=CCn1c(C)cc(C(=O)COC(=O)CCc2cc(OC)c(OC)c(OC)c2)c1C,-24.1% (inactive),
O=c1c2ccccc2oc2ccc(NCCCN3CCOCC3)cc12,-10.6% (inactive),
Cc1ccc(NNC(=O)c2ccno2)cc1C,,0.302 µM (active)
c1ccc2[nH]c(-c3ccc4c(c3)OCO4)nc2c1,-21.3% (inactive),
CSc1nc2c(c(=O)[nH]c(=O)n2C)n1Cc1ccccc1,-0.889% (inactive),
CNC(=S)N/N=C/c1c(C(=O)OC)cnn1-c1ccc(F)cc1F,-6.87% (inactive),
Cc1nc2[nH]c(=S)[nH]c2c(=O)[nH]1,,> 39 µM (inactive)
CCC(=O)N1CC[C@@H]2[C@H]1c1cc(-c3ccccc3)ccc1N(C)[C@H]2CO,,4.44 µM (active)
CC[C@H](C)[C@H]1CNC(=S)N1CC1CCN(CCCC2CCCC2)CC1,-5.42% (inactive),
O=[N+]([O-])c1ccc(/C=C/c2ccc3ccccc3n2)cc1,-8.36% (inactive),
CNC(=O)C[C@@H]1CC[C@H]2[C@H](COc3ccc(NS(=O)(=O)c4ccccc4C)cc3C(=O)N2C)O1,-5.07% (inactive),
